Drawing on PubChem BioAssay (NCI), this text covers growth for nine compounds.

The panel holds about 83,000 compounds, 20% with a hit somewhere; the sample as a whole holds those more often.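 96-well plates, one dose, 48 hours. Percent growth reported; active if below 10.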 Values without a mark were called inactive. Calls of active or inactive are those of the source.

Test systems include SR leukemia; RPMI-8226 leukemia; OVCAR-8 ovarian; OVCAR-5 ovarian; OVCAR-4 ovarian; IGROV1 ovarian; OVCAR-3 ovarian; HS 578T breast; NCI/ADR-RES ovarian; T-47D breast; BT-549 breast; MDA-MB-435 melanoma; SW-620 colon; MCF7 breast; HCT-116 colon; HCC-2998 colon; KM12 colon; SK-OV-3 ovarian.
Holding throughout (assay): NCI-60 one-dose screen, 48 h (100 = growth as untreated, 0 = no growth, -100 = all killed)
Holding throughout (conditions): 10 µM unless noted

As for `Brc1cnc2[nH]cc(-c3nnc(-c4ccccc4)o3)c2c1`, the growth is 68.5% in the experiment with SR leukemia; 85% with RPMI-8226 leukemia; 84.7% in the experiment on OVCAR-8 ovarian; 96.5% in the experiment on OVCAR-5 ovarian; 71.3% with OVCAR-4 ovarian; 41.2% in the experiment on IGROV1 ovarian. Besides, the growth in the experiment on OVCAR-3 ovarian is 70.2%; in the experiment on HS 578T breast, 79.2%; with NCI/ADR-RES ovarian it was 80%; with T-47D breast, 56.5%; in the experiment on BT-549 breast, 82%; with MDA-MB-435 melanoma it was 78%. Also, the growth is 86.4% with SW-620 colon; 63.6% in the experiment on MCF7 breast; 55.7% in the experiment with HCT-116 colon; 104% with HCC-2998 colon; 68.9% in the experiment with KM12 colon.
Turning to `COc1cc(OC)c2c(c1)c1nc3cc(C)c(C)cc3nc1n2CCN(C)C`, the growth in the experiment on SR leukemia was 49.4%; with RPMI-8226 leukemia, 65.2%; in the experiment with OVCAR-8 ovarian, 79.3%; in the experiment with OVCAR-5 ovarian it was 105%; in the experiment with OVCAR-4 ovarian, 87.8%; with SK-OV-3 ovarian, 93.7%. Also, the growth in the experiment with IGROV1 ovarian is 87.2%; in the experiment with OVCAR-3 ovarian it was 109%; in the experiment on HS 578T breast, 91.9%; in the experiment on T-47D breast it was 74.3%; in the experiment on BT-549 breast it was 97.4%; in the experiment on MDA-MB-435 melanoma, 91.7%. Moreover, the growth in the experiment with SW-620 colon was 66%; in the experiment on HCT-116 colon it was 69.7%; with HCC-2998 colon it was 93.9%; in the experiment on KM12 colon it was 86.3%.
`NC(=O)[C@@H]1CC2CCC1C2` (stereo partly drawn): the growth is 90.6% with SR leukemia; 93.3% in the experiment with RPMI-8226 leukemia; 108% with OVCAR-8 ovarian; 95% in the experiment on OVCAR-5 ovarian; 106% with OVCAR-4 ovarian; 101% in the experiment with SK-OV-3 ovarian. Besides, the growth with IGROV1 ovarian is 110%; in the experiment with OVCAR-3 ovarian, 93.4%; in the experiment with NCI/ADR-RES ovarian it was 121%; with T-47D breast, 113%; with BT-549 breast it was 94.2%; in the experiment on SW-620 colon, 94%. Besides, the growth was 101% with HCT-116 colon, 121% in the experiment on HCC-2998 colon and 102% in the experiment with KM12 colon.
In the case of `CN1CCN(CC#CCn2c3c(c4ccccc42)C[C@]2(C)[C@H]4CC[C@@H]5[C@H]6[C@H]7OC(=O)[C@@]6(CCC7(C)C)CC[C@@]5(C)[C@]4(C)CC[C@H]2C3(C)C)CC1`, the growth in the experiment with SR leukemia was 0.535% (active); with RPMI-8226 leukemia, 59.2%; in the experiment on OVCAR-8 ovarian it was 60.3%; with OVCAR-5 ovarian, 112%; in the experiment on OVCAR-4 ovarian, 74.1%; in the experiment on SK-OV-3 ovarian, 106%. For the same compound, the growth is 90.9% in the experiment on IGROV1 ovarian; 80.2% in the experiment on OVCAR-3 ovarian; 101% in the experiment with HS 578T breast; 104% in the experiment on T-47D breast; 89.5% in the experiment with BT-549 breast; 97.8% in the experiment with MDA-MB-435 melanoma. Moreover, the growth in the experiment on SW-620 colon is 91.2%; with MCF7 breast, 67.7%; in the experiment on HCT-116 colon, 35.1%; in the experiment with HCC-2998 colon, 106%; in the experiment on KM12 colon, 93.7%.
In the case of `COc1cc(-c2nc(-c3ccccc3)c(-c3ccccc3)[nH]2)cc(OC)c1O`, the growth in the experiment on SR leukemia is 4.48% (active); in the experiment on RPMI-8226 leukemia, 0.561% (active); with OVCAR-8 ovarian, -0.964% (active); in the experiment with OVCAR-5 ovarian, 75.3%; in the experiment on OVCAR-4 ovarian, -36.5% (active); in the experiment on SK-OV-3 ovarian it was -0.937% (active). Moreover, the growth with IGROV1 ovarian is 22.3%; with OVCAR-3 ovarian it was -80.9% (active); in the experiment with HS 578T breast, 9.67% (active); in the experiment on T-47D breast, 6.06% (active); with MDA-MB-435 melanoma, -23.2% (active); in the experiment on SW-620 colon, -37.2% (active). Moreover, the growth is -85.8% (active) in the experiment on MCF7 breast, -2.7% (active) in the experiment with HCT-116 colon, -55.2% (active) in the experiment with HCC-2998 colon and -52.9% (active) with KM12 colon.
For the compound `NC1=C(C/C(N)=N\O)C(c2ccccc2Cl)c2c(ccc3ccccc23)O1` (stereo not drawn), the growth in the experiment with SR leukemia is 54.7%; with RPMI-8226 leukemia, 81.9%; in the experiment on OVCAR-8 ovarian, 90.7%; in the experiment with OVCAR-5 ovarian, 100%; with OVCAR-4 ovarian it was 110%; with SK-OV-3 ovarian it was 92.2%. For the same compound, the growth was 59.2% in the experiment with IGROV1 ovarian; 77.9% in the experiment on OVCAR-3 ovarian; 83.9% in the experiment with HS 578T breast; 84.8% in the experiment with T-47D breast; 89.3% in the experiment with BT-549 breast; 3.52% (active) in the experiment on MDA-MB-435 melanoma. Further, the growth is 63.1% with SW-620 colon; 68.5% in the experiment on MCF7 breast; 83.8% in the experiment with HCT-116 colon; 97.1% in the experiment with HCC-2998 colon; 67.5% in the experiment on KM12 colon.
Turning to `Cc1nc([P+](c2ccccc2)(c2ccccc2)c2ccccc2)c(Sc2sc(-c3ccccc3)nc2[P+](c2ccccc2)(c2ccccc2)c2ccccc2)o1`, the growth in the experiment with SR leukemia is 18.6%; with RPMI-8226 leukemia it was -7.25% (active); with OVCAR-8 ovarian it was 8.83% (active); in the experiment on OVCAR-5 ovarian, 41.3%; in the experiment on OVCAR-4 ovarian, -1.77% (active); in the experiment with SK-OV-3 ovarian, -12.2% (active). The growth was 10.3% with IGROV1 ovarian; -1.45% (active) with OVCAR-3 ovarian; 14% with HS 578T breast; 4.85% (active) with T-47D breast; -0.458% (active) with BT-549 breast; -9.1% (active) in the experiment on MDA-MB-435 melanoma. Besides, the growth in the experiment with SW-620 colon is 9.8% (active); in the experiment with MCF7 breast it was 8.1% (active); in the experiment with HCT-116 colon, 3.77% (active); in the experiment on HCC-2998 colon it was 15.2%; in the experiment on KM12 colon, -0.528% (active).
Take `Brc1ccc2[nH]cc(-c3nc(-c4c[nH]c5ncccc45)cs3)c2c1`: the growth with SR leukemia is 9.23% (active); in the experiment with RPMI-8226 leukemia it was 39.9%; in the experiment with OVCAR-8 ovarian, 46.3%; in the experiment with OVCAR-5 ovarian it was 63.7%; with SK-OV-3 ovarian it was 55%; in the experiment with IGROV1 ovarian, 23.1%. The growth was 52.4% in the experiment with OVCAR-3 ovarian; 71.8% with HS 578T breast; 32.7% in the experiment with NCI/ADR-RES ovarian; 59.8% in the experiment on T-47D breast; 58.7% in the experiment on BT-549 breast; 40.6% in the experiment on MDA-MB-435 melanoma. Also, the growth is 6.36% (active) in the experiment on SW-620 colon, 17.5% with HCT-116 colon, 60.2% in the experiment on HCC-2998 colon and 21.3% in the experiment on KM12 colon.
As to `Cn1cc(-c2csc(-c3c[nH]c4ccc(F)cc34)n2)c2cccnc21`, the growth was 27.2% in the experiment with SR leukemia; 52% in the experiment with RPMI-8226 leukemia; 47.6% in the experiment with OVCAR-8 ovarian; 78.4% in the experiment on OVCAR-5 ovarian; 64.6% in the experiment on SK-OV-3 ovarian; 41.6% with IGROV1 ovarian. The growth in the experiment with OVCAR-3 ovarian is -2.33% (active); with HS 578T breast, 76.1%; with NCI/ADR-RES ovarian, 9.55% (active); in the experiment with T-47D breast it was 44.3%; in the experiment on BT-549 breast, 57.4%; with MDA-MB-435 melanoma, -28% (active). Also, the growth in the experiment on SW-620 colon is 26.5%; with MCF7 breast, 19.3%; in the experiment on HCT-116 colon it was 23.1%; in the experiment on HCC-2998 colon, 71.7%; in the experiment with KM12 colon, 20.6%.
